Experimental data published in PubChem BioAssay AID624330 (Southern Research Specialized Biocontainment Screening …, 2012).
Among all 340,000 compounds or so, about 2,100 (0.62%) were called active.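 Rule for the calls: active = first-screen hits whose inhibition reached a set limit at any dose in the follow-up dose series; inconclusive = inhibition above the set first-screen limit but never retested; inactive = the rest.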 The list is a sample of the results. Entries with a potency or affinity are not part of this list.

target: Rac GTPase-activating protein 1 (Homo sapiens) (UniProt Q9H0H5); assay: MgcRacGAP GTPase-activating activity inhibitors, confirmation, biochemical, ADP Hunter fluorescence, primary and confirmatory (AID 624330); conditions: MgcRacGAP-stimulated Rac1 GTP hydrolysis, at 30 µM, hits give high values, GST-tagged Rac1 F28L mutant substrate;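 note: fluorescence reports GDP produced by GAP-driven GTP hydrolysis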
Sequence (Q9H0H5 whole entry, looked up): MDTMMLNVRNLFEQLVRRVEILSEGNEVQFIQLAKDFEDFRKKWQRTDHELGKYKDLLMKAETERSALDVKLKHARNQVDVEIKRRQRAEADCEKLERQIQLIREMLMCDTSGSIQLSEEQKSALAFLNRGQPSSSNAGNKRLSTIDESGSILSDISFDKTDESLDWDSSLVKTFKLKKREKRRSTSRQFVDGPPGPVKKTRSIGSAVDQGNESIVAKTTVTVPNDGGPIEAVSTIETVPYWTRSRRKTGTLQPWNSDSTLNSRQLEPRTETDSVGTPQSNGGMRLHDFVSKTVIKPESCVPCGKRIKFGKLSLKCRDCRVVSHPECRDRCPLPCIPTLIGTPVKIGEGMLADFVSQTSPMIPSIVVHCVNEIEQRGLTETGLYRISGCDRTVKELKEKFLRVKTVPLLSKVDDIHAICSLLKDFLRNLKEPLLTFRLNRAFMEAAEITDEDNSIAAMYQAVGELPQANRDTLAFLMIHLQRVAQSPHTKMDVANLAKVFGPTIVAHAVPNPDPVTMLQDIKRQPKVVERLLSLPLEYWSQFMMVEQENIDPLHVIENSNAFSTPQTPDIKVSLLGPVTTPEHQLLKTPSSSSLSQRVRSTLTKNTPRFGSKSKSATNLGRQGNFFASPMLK

inhibition, inactive:
Cn1c(=O)c2c(nc(Oc3ccc(-c4ccccc4)cc3)n2C)n(C)c1=O 12.2%
COc1ccc(C(=O)Oc2c(OC)cc(C(=S)N3CCOCC3)cc2OC)cc1 4.31%
Cc1cc(Br)ccc1OCCCCN1CCC(C)CC1 9.17%
Cc1ccc(OCCCCN2CCC(C)CC2)c(Br)c1 17%
C[C@@H]1CN([C@@H](C)CO)C(=O)CCCn2nncc2CO[C@@H]1CN(C)S(C)(=O)=O 12%
COCc1ccc(C(=O)N2CCCCC2C(=O)Nc2ccc(-n3nc(C)cc3C)cc2)o1 (stereo unspecified) 7.88%
O=C(NCCCNC(=O)c1ccco1)c1ccc(Cl)c(Cl)c1 0%
COc1ccc(N=CC2=C(O)CCCC2=O)cc1 13.3%
COc1ccc(N=CC2=C(O)CC(C)(C)CC2=O)cc1 9.7%
O=C1CCCC(O)=C1C=Nc1cccc(C(F)(F)F)c1 11.5%
CC1(C)CC(=O)C(C=Nc2ccncc2)=C(O)C1 6.33%
O=C1CC(c2ccccc2)CC(O)=C1C=Nc1ccc(Cl)cc1 (stereo unspecified) 2.18%
O=C1CC(c2ccccc2)CC(O)=C1C=Nc1ccccc1O (stereo unspecified) 4.93%
CCOc1ccc(N=CC2=C(O)CC(C)(C)CC2=O)cc1 6.9%
CC1(C)CC(=O)C(C=Nc2ccccc2)=C(O)C1 2.7%
Cc1ccc(CN2CCN(/N=C/c3ccc(C)s3)CC2)c(C)c1 4.97%
COc1ccc(Nc2nnc(SCC(=O)NC3CCS(=O)(=O)C3)s2)cc1 (stereo unspecified) 4.04%
O=C(CN1C(=O)NC2(CCCCCC2)C1=O)N1CCN(S(=O)(=O)c2ccccc2)CC1 0.28%
CC(=O)NC1C(=O)N(CC(C)C)c2ccccc21 (stereo unspecified) 4.92%
CCCc1ccc2c(N)c(C#N)sc2n1 1.65%
Cc1ccccc1C(=O)N(CC(=O)Nc1sc(C)c(C)c1C(N)=O)C1CCCC1 -20.9%
CCOc1ccc(NC(=O)N(CCC(C)C)C2CCN(C(C)=O)CC2)cc1 4.34%
CCN1C(=O)c2cccc3c(N)ccc(c23)C1=O 7.37%
Nc1ccc2c3c(cccc13)C(=O)N(c1ccccc1)C2=O 5.87%
Cc1ncoc1C(=O)N1CCCC(C(=O)Nc2cccc(-c3ccc(F)cc3)c2)C1 (stereo unspecified) -3.84%
CCCc1cc(C(=O)OC)c2ccccc2n1 5.2%
O=C(COC(=O)C1CCC(=O)N1)Nc1ccc(Br)cc1 (stereo unspecified) 15.9%
COc1ccc(CCNC(C(=O)Nc2cc(C)cc(C)c2)c2ccccc2)cc1 (stereo unspecified) 2.32%
Cc1cc(C)cc(NC(=O)C(NCC2CCCO2)c2ccccc2)c1 (stereo unspecified) 20.5%
CCC1(C)CC(CCN(Cc2ccco2)C(C)=O)(c2ccccc2)CCO1 (stereo unspecified) 6.02%
CCOC(=O)N1CCC(N2C(=O)c3ccc(C(=O)NCc4ccc(F)cc4)cc3C2=O)CC1 -5.85%
CC(=O)c1c(C)[nH]c(C(=O)OCC(=O)Nc2ccc3[nH]c(=O)[nH]c3c2)c1C 9.39%
O=S(=O)(Cc1ccccc1)Nc1ccc(F)cc1 8.87%
CC1=Nc2cc(C(=O)O)ccc2Sc2ccc(C)cc21 -10.1%
CCC1=Nc2cc(C(=O)O)ccc2Sc2ccccc21 -0.29%
CC1=Nc2cc(C(=O)NCCCOC(C)C)ccc2Sc2ccc(C)cc21 7.38%
CCOC(=O)N1CCC(NC(=O)c2ccc3c(c2)N=C(C)c2ccccc2S3)CC1 4.04%
Cc1cccc(N(C(=O)CNC(=O)c2ccco2)C(C(=O)NC2CCCC2)c2cccnc2)c1C (stereo unspecified) 5.36%
Cc1ccccc1OCC1Cn2c(nc3c2c(=O)[nH]c(=O)n3C)O1 (stereo unspecified) 2.68%
Cc1c(NC(=S)N/N=C/c2ccc(Br)cc2)c(=O)n(-c2ccccc2)n1C 9.41%
COC(=O)/C(N=Nc1c(C)n(C)n(-c2ccccc2)c1=O)=C(\C)O 6.21%
CC(=O)/C(N=Nc1c(C)n(C)n(-c2ccccc2)c1=O)=C(\C)O 0.69%
Cc1c(N2C(=O)/C(=C/c3ccc(N(C)C)cc3)N(C)C2=S)c(=O)n(-c2ccccc2)n1C 27.2%
Cc1c(O)c(=O)n(-c2ccccc2)n1C 2.13%
Cc1c(NC(=S)N/N=C/c2cccc(O)c2)c(=O)n(-c2ccccc2)n1C 12.8%
CN1C(=S)N(c2cccnc2)C(=O)/C1=C\c1ccc(N(C)C)cc1 12.2%
Cc1c(N=Cc2cc3c(cc2Cl)OCO3)c(=O)n(-c2ccccc2)n1C 4.04%
O=C(Nc1cccc(-c2cccc(F)c2)c1)C1CCN(Cc2ccco2)CC1 7.74%
O=C(NCCN1C(=O)S/C(=C\c2ccccc2F)C1=O)C1CCCN1C(=O)c1cccs1 (stereo unspecified) -14.1%
Cc1ccccc1OCC(=O)N/N=C/c1cn(Cc2ccccc2)c2ccccc12 3.64%
Cc1ccc2nc(-c3ccc(N4C(=N)SC5CS(=O)(=O)CC54)cc3)sc2c1 (stereo unspecified) 9.19%
CCOc1ccc(C(=O)N2CCC(C(=O)c3ccc4c(c3)OCCO4)CC2)cc1 -2.21%
COc1ccc(/C=C2\CCCC(C(=O)C(F)(F)F)=C2O)cc1 4.33%
Cc1ccc(S(=O)(=O)Nc2ccc(S(=O)(=O)N3CCOCC3)cc2)cc1 0.84%
CC1CCc2sc(C(=O)NCCCn3ccnc3)cc2C1 (stereo unspecified) 5.91%
O=C(c1cc2c(=O)n3ccccc3nc2s1)N1CCN(Cc2ccccc2)CC1 4.57%
Cc1c(C(c2ccc(N(C)C)cc2)c2c(C)n(C)n(-c3ccccc3)c2=O)c(=O)n(-c2ccccc2)n1C -5.89%
CC1=CC(=Nc2c(C)n(C)n(-c3ccccc3)c2=O)C=C(C)C1=O -4.18%
Cc1c(N=Cc2nc3ccccc3[nH]2)c(=O)n(-c2ccccc2)n1C 17.9%
CCC(C)C1=CC(=Nc2c(C)n(C)n(-c3ccccc3)c2=O)C=C(C(C)CC)C1=O (stereo unspecified) 9.72%
Cc1c(-n2c(=S)[nH]c3ccccc3c2=O)c(=O)n(-c2ccccc2)n1C 4.22%
Cc1c(N(C)C)c(=O)n(-c2ccccc2)n1C 3.4%
O=NNc1nc2ccccc2n1Cc1ccccc1 7.61%
CCOC(=O)C(NC(=O)Nc1ccc(F)cc1F)(Oc1ccc(F)cc1)C(F)(F)F (stereo unspecified) 7.05%
Cc1cc(NS(C)(=O)=O)c(=O)n(Cc2c(F)cccc2Cl)c1 -0.27%
C=CCSc1nc2sc(C)c(C)c2c(=O)n1N 2.09%
CCc1cc(Cn2nc(-c3ccccc3)cc2C(=O)NCC2CC2)on1 12%
COc1cc2c(cc1OC)C(c1cccs1)N(C(=O)c1cccc(S(=O)(=O)N(C)C)c1)CC2 (stereo unspecified) 5.21%
CCOc1ccc(S(=O)(=O)N2CCN(C(=O)CCOc3ccccc3C)CC2)cc1 3.82%
CCOc1ccc(NC(=O)COc2cccc3c2CCN(Cc2cccnc2)C3=O)cc1 0.41%
O=C1CC2(CCN(C(=O)c3cccc(Br)c3)CC2)Oc2ccccc21 3.6%
COc1ccc(CCNc2nc(=S)[nH]c3cc(OC)c(OC)cc23)cc1OC 39.9%
COc1cc2[nH]c(=S)nc(NCCC(C)C)c2cc1OC 20.9%
COc1cc2nc(Nc3ccc(F)cc3)nc(N)c2cc1OC 6.17%
COc1ccc(C(=O)Nc2nc3cc(OC)c(OC)cc3c(=O)[nH]2)cc1 14.9%
CSc1nc2c([nH]1)c(=S)n(C)c(=O)n2C 8.34%
COC(=O)C(CC(C)C)NC(=O)CNC(=O)c1ccccc1C (stereo unspecified) 7.16%
COc1ccccc1N1CCN(C(=O)c2cccc(N3C(=O)C4C5C=CC(C5)C4C3=O)c2)CC1 (stereo unspecified) 9.14%
CC1=NNC(=O)C1Oc1ccccc1 (stereo unspecified) 10.8%
COc1ccc(C2C(=O)NN=C2C)cc1 (stereo unspecified) 22.1%
Cn1c(N)c(C(=O)COC(=O)/C=C/c2ccccc2)c(=O)n(C)c1=O 1.47%
Cc1cnc(NC(=O)CN2CCN(c3ccccn3)CC2)s1 2.02%
CCOc1ccccc1N1CCN(CC(=O)Nc2ncc(C)s2)CC1 5.5%
c1ccc(COc2ncnc3c2ncn3CCCNCC2CCCO2)cc1 (stereo unspecified) 7.05%
COc1ccccc1OCCCCN1CCCCC1 3.62%
Brc1ccccc1OCCN1CCOCC1 17.5%
COc1ccccc1OCCCCCCN1CCN(C)CC1 -3.02%
Brc1ccccc1OCCCN1CCOCC1 14.8%
COc1cc(C)ccc1OCCOCCOc1c(C)cc(C)cc1Br 3.98%
CCn1c(COc2ccc(=O)n(-c3ccccc3)n2)nnc1SCc1ccccc1C -2.27%
O=C(c1noc2c1CCCCC2)N1CCOCC1 1.03%
CC(C)CC(OC(=O)c1nsc(Cl)c1Cl)C(=O)NCC1CCCO1 (stereo unspecified) 5.99%
Cc1ccc(S(=O)(=O)N2CCN(c3c([N+](=O)[O-])cc(C(F)(F)F)cc3[N+](=O)[O-])CC2)cc1 6.82%
O=C(NC1CCCCCCC1)c1ccc2c(c1)OCO2 4.04%
O=C(Nc1ccc2c(c1)OCO2)C1CCCCC1 6.05%
CC(C)COC(=O)Cc1c(O)c2ccccc2[nH]c1=O 1.69%
